# Screens (PubChem)
# Tau fibril FP: blocks human tau fibril formation measured by polarization | 280,000 compounds, 0.39% hits | AID 1468 | Potency, µM (highest dose often 57.7 µM), for inactives: at the highest dose activity, negative = inhibition, most hits filed as inhibitors | K18 P301L tau heparin fibrillization, Alexa594 FP, 6 h; also: nearly all actives have a fitted effect of over 55% in size
# Target sequence (P10636 561-689 P618L limits assumed): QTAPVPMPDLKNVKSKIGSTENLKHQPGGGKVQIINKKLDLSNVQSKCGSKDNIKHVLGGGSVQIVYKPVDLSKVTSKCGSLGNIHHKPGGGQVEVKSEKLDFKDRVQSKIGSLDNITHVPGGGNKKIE
#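 K18 P301L tau (15 uM unlabeled/0.24 uM Alexa 594-labeled, final) + compound + heparin 20 uM final; 100 mM NaOAc pH 7; 6 hr 37 C; ThT 30 uM final added, 1 hr RT; FP ex 555/em 632 nm.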
# VDR inh: blocks the human vitamin D receptor; P11473; VDR-SRC2-3 peptide fluorescence polarization, 2 h; Potency, µM, for the others: max response, negative = inhibition, most hits filed as inhibitors; 400,000 compounds, 0.93% hits
#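 Fluorescence polarization assay of small-molecule disruption of VDR binding to coregulator peptide SRC2-3. Compounds and controls pin-transferred, then read after 2 h incubation at ambient room temperature.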
# Sfp PPTase inh: Sfp phosphopantetheinyl transferase inhibition; Biochemical Sfp PPTase activity, qHTS; Potency, µM, without a hit: largest response in the series, negative = inhibition, usual class: inhibitors; 310,000 compounds, 3.5% hits; AID 1490;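 also: the enzyme is Sfp with the accession as filed and its product quenches rhodamine fluorescence; 0% = enzyme reaction without inhibitor and -100% = no enzyme wells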
#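 Sfp 15 nM + cpd, 15 min RT; start w/ rhodamine-CoA 5 uM, BHQ-2-YbbR 12.5 uM (final); 50 mM Hepes pH 7.6, 10 mM MgCl2, 0.01% NP-40, 0.01% BSA; read 525/598 nm at 0 and 30 min.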
# PLK1 PBD inh: inhibitors of human PLK1 polo-box domain binding. Plk1 PBD binding of FITC phosphopeptide, fluorescence polarization. Potency, µM, for the others: max response, negative = inhibition, usual class: inhibitors. 360,000 compounds, 2.8% hits; also: series mostly up to about 57 µM; nearly all actives have a fitted effect of over 65% in size
# Tau fibril ThT: inhibitors of human tau fibril formation, thioflavin T binding; recombinant tau K18 P301L, heparin-induced fibrillization, ThT fluorescence; P10636; 270,000 compounds, 2.1% hits; AID 1460; Potency, µM (doses to about 57.4 µM), without a hit: at the highest dose activity, negative = inhibition, usual class: inhibitors; also: nearly all actives have a fitted effect of over 55% in size
#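 Recombinant human tau K18 fragment […] carrying P301L, 15 uM unlabeled plus 0.24 uM Alexa 594-labeled, was fibrillized with 20 uM heparin in 100 mM sodium acetate pH 7 for 6 hr at 37 C; 30 uM ThT fluorescence read after 1 hr.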
# Tau fluor cs: counter-screen for tau fibril formation inhibitors; tau K18 P301L Alexa594 fluorescence, heparin fibrillization; Potency, µM (highest dose often 57.7 µM), inactives show top-dose activity change, negative = decrease; 280,000 compounds, 0.93% hits; also: nearly all actives have a fitted effect of over 55% in size
#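 Human tau K18 P301L (15 uM unlabeled, 0.24 uM Alexa 594-labeled) in 100 mM sodium acetate pH 7 with 20 uM heparin, 6 hr at 37 C. ThT 30 uM added, 1 hr ambient; Alexa 594 FP and total fluorescence read at 555/632 nm.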
# * marks the source's active call; other numbers are inactive results; ? = inconclusive; · = not tested or not shown; [ ] = another dose, or the depositor's remark. This is a sample that favours compounds with a hit; in the whole collection about 6% have one here. Calls follow the shape of the dose curve; as a rule, active = well fitted curve in the direction sought with a large enough effect; inconclusive = small, poorly fitted or top-dose-only effect, or another doubt; inactive = no such curve, though single readings can be large; an effect the other way counts as inactive or inconclusive. Unless noted, % is scaled to controls: 0 for no effect and ±100 for the full control effect; potency is read from the fitted curve at half-maximal effect.
SMILES,Tau fibril FP,VDR inh,Sfp PPTase inh,PLK1 PBD inh,Tau fibril ThT,Tau fluor cs
COc1cc(C2Nc3cc(Cl)c(S(N)(=O)=O)cc3S(=O)(=O)N2)ccc1OCc1ccccc1 (stereo not given),1%,-20%,27%,24µM*,-15%,-8%
Cc1cccn2c(=O)c3cc(C(=O)NC4CCCCC4)c(=N)n(Cc4ccccc4)c3nc12,·,-10%,28µM*,2%,·,·
COC(=O)c1scc(-c2ccc(C)cc2)c1S(=O)(=O)N1CCN(c2ccc(C)cc2C)CC1,1%,5%,·,·,-4%,-6%
CCCSc1nc2c([nH]1)c(=O)n(C)c(=S)n2C,·,3%,·,-1%,·,·
COc1ccc(NC(=O)COC(C)=O)cc1Cl,-8%,-6%,4%,27µM*,-5%,-17%
CC(=O)c1cc(-c2ccccc2)n(CCC(=O)NC(C)c2ccccc2)c1C (stereo not given),-9%,19%,·,·,-5%,-8%
CC(/C=C1\SC(=S)N(NS(=O)(=O)c2ccc(C)cc2)C1=O)=C\c1ccccc1,?,?,-5%,19µM*,11µM*,-15%
CCC1S/C(=N/N=C/c2cccs2)NC1=O (stereo not given),2%,-13%,8%,-11%,-16%,-6%
CC(=O)c1cc(-c2ccccc2)n(CC(=O)NCCc2ccc(C)cc2)c1C,-12%,7%,·,·,3%,-9%
Cc1ccc2nc(-c3ccccn3)c(Nc3ccccc3C)n2c1,-6%,-7%,1%,-14%,?,?
CC(=O)N1c2ccc(S(=O)(=O)N3CCCCC3)cc2CC1C(=O)Nc1ccc(F)cc1C (stereo not given),·,?,15%,27µM*,·,·
CC(C)c1cccc(C(C)C)c1NC(=O)CNCc1ccccc1F,-4%,6%,45µM*,-14%,-6%,1%
Cc1ccc(-c2nc3c(c(=O)[nH]c(=O)n3Cc3ccccc3)n2C)s1,-8%,·,12%,·,-13%,-12%
COC(=O)[C@@]1(Cc2ccccc2)C=C[C@@H](C)N1C(=O)c1ccccc1,-6%,·,5%,·,-13%,-4%
CC(CCC(=O)Nc1nncs1)C(=O)O (stereo not given),-1%,-18%,13%,0%,-2%,2%
CC(/C=C1\SC(=S)N(NC(=O)c2ccc(C)cc2)C1=O)=C\c1ccccc1,3%,-3%,-8%,-1%,?,-28%
COC(=O)c1ccc(N2NC(=O)/C(=C/c3ccc(-c4ccc(Cl)c(C(=O)O)c4)o3)C2=O)cc1,?,79µM*,-10%,17µM*,6.3µM*,?
COc1ccc(-n2c(NC(=O)c3ccc(Br)o3)c(C#N)c3nc4ccccc4nc32)cc1,-12%,·,-28%,·,14µM*,?
CSc1nc(N(C)NC(=O)c2ccc(Cl)cc2)c2ccccc2n1,-5%,-20%,50µM*,3%,-3%,-29%
Cc1cn2c(=O)cc(COc3cccc(NC(=O)c4ccccc4C)c3)nc2s1,-2%,-12%,·,·,4%,-4%
C/C(=N\Nc1nnc(-c2ccccc2)c(-c2ccccc2)n1)c1cccc([N+](=O)[O-])c1,-16%,-6%,50µM*,-2%,?,-29%
O=S(=O)(c1ccc(F)cc1)N1CCN(c2nc(-c3cccs3)nc3cc(Cl)ccc23)CC1,·,-20%,·,·,·,·
